Active and inactive are the calls of the source. Unless noted, how the calls were made is not given here.

This note sets out measurements from PubChem BioAssay.

The nature of test [1]: anti-His antibody binders, primary screen, artefact control for SMM control protein annotation, biochemical, small-molecule microarray, 635 nm fluorescence (AID 1128).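 Further: score merges feature fluorescence with signal-to-noise for each printed compound spot.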 To be noted: anti-His Alexa647 antibody binding, higher = more signal.
Test [2] concerns Human papillomavirus type 1a E7 protein (residues 1-88). The test is described as follows: HPV1a E7 small-molecule binders, primary screen, biochemical, small-molecule microarray, residues 1-88, 635 nm (AID 1129). As to conditions: small-molecule microarray binding, fluorescence 635 nm; higher = more signal.
The target in test [3] is Focal adhesion kinase 1 (Homo sapiens) (UniProt Q05397). Nature of the test: small-molecule microarray binders of FAK, primary screen, biochemical, 635/667 nm fluorescence, BSA, DTT (AID 1130).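 Further: composite of spot emission at 667 nm and signal to noise over triplicate slides.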 As to conditions: PTK2 binding, 635 nm fluorescence, higher = more signal.
Test [4] concerns Fibrinogen (Alexa647-labelled). Nature of the test: fibrinogen binders on compound microarrays, profiling panel, artefact control for SMM control-protein annotation, biochemical, small-molecule microarray, 635/667 nm fluorescence (AID 1131).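 Further: z-score merges 667 nm fluorescence with per-spot signal-to-noise over triplicate slides.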 As to conditions: fibrinogen-A647 binding fluorescence, higher = more signal.
Test [5] concerns the target Follistatin (Homo sapiens) (UniProt P19883). Nature of the test: follistatin binders on small-molecule microarrays, primary screen, biochemical, small-molecule microarray, 635/667 nm fluorescence (AID 1132). To be noted: FST binding, 635 nm fluorescence, higher = more signal.
Test [6] has as its target Fibroblast growth factor 2 (Homo sapiens) (UniProt P09038). Nature of the test: FGF2 binders on small-molecule microarrays, primary screen, biochemical, small-molecule microarray, 635/667 nm fluorescence (AID 1133). As to conditions: small-molecule microarray binding, FGF2, fluorescence 635/667; higher = more signal.
Test [7] can be described thus: mitochondrial membrane potential change in A549 cells, profiling panel, cell-based, JC-1 fluorescence, basal, 24 h, 100 nL (AID 1138).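 Further: A549 lung adenocarcinoma cells under basal conditions with no added stimulus; test concentration not given here.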 To be noted: higher = more signal.
The subject of a further test is Lefty1. The test is described as follows: Lefty1 binders on small-molecule microarrays, primary screen, biochemical, small-molecule microarray, 635/667 nm fluorescence (AID 1139). As to conditions: small-molecule microarray binding, fluorescence 635/667; higher = more signal.
Test [8] concerns wheat germ agglutinin (Triticum aestivum), Alexa647-labelled. The test is described as follows: wheat germ agglutinin binders on compound microarrays, profiling panel, artefact control for SMM control-protein annotation, biochemical, small-molecule microarray, 635/667 nm fluorescence (AID 1140).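 Further: score merges 667 nm feature emission with signal to noise over triplicate slides.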 As to conditions: WGA-A647 binding, 635 nm fluorescence, higher = more signal.
Test [9] has as its target Luciferin 4-monooxygenase (Photinus pyralis) (UniProt P08659). The test is described as follows: firefly luciferase enzyme inhibitors, primary screen, biochemical, luminescence, purified enzyme, 2006 set (AID 1141).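 Further: cell-free assay with purified firefly luciferase at 100 ng per well in PBS; test concentration not given here.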 As to conditions: SteadyGlo luminescence, 30 min, higher = more signal, called active from +8 up or from −8 down.
In test [10] the test system is Wnt5a (protein binding on small-molecule microarray). The test is described as follows: Wnt5a binders on small-molecule microarray, primary screen, biophysical, 635/667 nm fluorescence (AID 1142).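 Further: fluorescence read at 667 nm with signal to noise per printed feature.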 As to conditions: 635 nm fluorescence, higher = more signal.
Test [11] is described as follows: cell viability in Huh7 cells, primary screen, cytotoxicity control for HCV replication inhibitor project, CellTiter-Glo luminescence, basal, 48 h (AID 1143).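 Further: Huh7 hepatoma cells carrying a hepatitis C replication reporter with no stimulus; test concentration not given here.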 To be noted: Huh7 HCV replicon, higher = more signal, called active from +8 up or from −8 down. In general terms: ATP-based viability assays read luminescence as a measure of living cells.
A short description of test [12]: P. aeruginosa biofilm formation inhibitors, primary screen, PAO1 strain, BacTiter-Glo luminescence, LB-PBS (AID 1144). To be noted: 12 h, higher = more signal.
A short description of test [13]: CREB reporter modulators without forskolin, primary screen, cell-based, PC12, CRE-LacZ reporter, unstimulated (AID 1145). To be noted: no forskolin, luminescence, 4.5 h, higher = more signal, called active from +8 up or from −8 down.
Test [14] in a line: CREB reporter modulators under forskolin, primary screen, cell-based, PC12, CRE-LacZ reporter, forskolin-stimulated (AID 1146).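 Further: PC12 cells with 6xCRE LacZ reporter stimulated by forskolin 10 µM; beta-galactosidase reporter signal reflecting CREB driven transcription.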 As to conditions: luminescence, 4.5 h, higher = more signal, called active from +8 up or from −8 down.
The target in test [15] is Streptavidin (Streptomyces avidinii) (UniProt P22629). Nature of the test: streptavidin binders on small-molecule microarray, primary screen, artefact control for SMM compound annotation, biophysical, 635/667 nm fluorescence (AID 1147).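 Further: signal reflects streptavidin binding to arrayed compounds as a control protein.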 As to conditions: streptavidin binding, higher = more signal.
Test [16] in a line: small-molecule binders of probe aInhba, primary screen, biochemical, small-molecule microarray, 635/667 nm fluorescence (AID 1148).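 Further: score merges 667nm spot fluorescence with signal-to-noise for antibody binding to printed compounds.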 To be noted: higher = more signal.
Test [17] has as its target Torsin-1A (Homo sapiens) (UniProt O14656). The test is described as follows: torsin A binders from cell lysate, primary screen, small-molecule microarray, wild-type, 635/667 nm (AID 1149). To be noted: COS7 hTOR1A-WT lysate, 635 nm fluorescence, higher = more signal.
For test [18] the target is unchanged. The test is described as follows: small-molecule binders of mutant TOR1A in lysate, primary screen, cell lysate, small-molecule microarray, COS7 lysate, 635/667 nm fluorescence (AID 1150).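 Further: score pools 667 nm emission and signal to noise measuring lysate protein binding.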 To be noted: COS7 hTOR1A mutant lysate, 635 nm fluorescence, higher = more signal.
For test [19], the system named is Sonic hedgehog protein (Shh). Nature of the test: small-molecule binders of Shh protein, primary screen, biochemical, small-molecule microarray, 635/667 nm fluorescence (AID 1151).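 Further: Shh protein binding to compounds spotted on small-molecule microarray slides; score combines spot fluorescence intensity with signal-to-noise across triplicate slides.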 As to conditions: small-molecule microarray binding, 635 nm fluorescence; higher = more signal.

Fibroblast growth factor 2 (Homo sapiens), sequence (P09038 whole entry, looked up): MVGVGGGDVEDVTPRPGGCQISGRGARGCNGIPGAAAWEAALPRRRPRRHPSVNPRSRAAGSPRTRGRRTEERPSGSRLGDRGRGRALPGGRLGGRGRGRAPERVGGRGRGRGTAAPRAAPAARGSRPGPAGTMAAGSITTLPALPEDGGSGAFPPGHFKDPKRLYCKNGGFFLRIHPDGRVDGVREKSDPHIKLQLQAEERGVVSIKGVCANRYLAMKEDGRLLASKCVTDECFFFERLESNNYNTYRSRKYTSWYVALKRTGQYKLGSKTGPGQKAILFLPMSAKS
Focal adhesion kinase 1 (Homo sapiens), sequence (Q05397 whole entry, looked up): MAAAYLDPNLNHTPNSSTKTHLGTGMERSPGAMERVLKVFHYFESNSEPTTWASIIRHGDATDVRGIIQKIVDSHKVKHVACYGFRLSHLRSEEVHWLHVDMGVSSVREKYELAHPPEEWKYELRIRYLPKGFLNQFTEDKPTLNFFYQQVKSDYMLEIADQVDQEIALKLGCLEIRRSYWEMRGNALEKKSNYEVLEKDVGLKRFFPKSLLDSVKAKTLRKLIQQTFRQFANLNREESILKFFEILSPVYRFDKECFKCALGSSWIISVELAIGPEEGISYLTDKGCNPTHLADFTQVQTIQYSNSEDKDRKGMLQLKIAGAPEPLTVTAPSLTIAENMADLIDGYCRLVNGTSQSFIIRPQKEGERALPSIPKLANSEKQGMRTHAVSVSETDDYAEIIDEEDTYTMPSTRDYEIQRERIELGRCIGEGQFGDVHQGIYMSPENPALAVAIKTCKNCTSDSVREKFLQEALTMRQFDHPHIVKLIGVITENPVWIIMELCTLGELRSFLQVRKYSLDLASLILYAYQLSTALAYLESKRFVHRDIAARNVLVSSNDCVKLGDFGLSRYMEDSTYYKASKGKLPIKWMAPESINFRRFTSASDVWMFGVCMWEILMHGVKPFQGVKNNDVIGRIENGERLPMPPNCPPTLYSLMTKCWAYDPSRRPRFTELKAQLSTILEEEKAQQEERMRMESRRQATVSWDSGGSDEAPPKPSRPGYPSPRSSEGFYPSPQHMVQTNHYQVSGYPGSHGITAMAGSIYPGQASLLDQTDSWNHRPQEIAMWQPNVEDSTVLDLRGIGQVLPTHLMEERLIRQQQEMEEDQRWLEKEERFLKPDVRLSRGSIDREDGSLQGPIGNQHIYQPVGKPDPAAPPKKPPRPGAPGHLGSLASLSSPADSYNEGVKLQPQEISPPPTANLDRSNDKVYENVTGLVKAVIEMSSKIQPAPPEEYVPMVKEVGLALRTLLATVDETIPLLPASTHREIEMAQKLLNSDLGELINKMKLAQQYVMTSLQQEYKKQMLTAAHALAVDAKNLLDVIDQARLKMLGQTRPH
Torsin-1A (Homo sapiens), sequence (O14656 whole entry, looked up): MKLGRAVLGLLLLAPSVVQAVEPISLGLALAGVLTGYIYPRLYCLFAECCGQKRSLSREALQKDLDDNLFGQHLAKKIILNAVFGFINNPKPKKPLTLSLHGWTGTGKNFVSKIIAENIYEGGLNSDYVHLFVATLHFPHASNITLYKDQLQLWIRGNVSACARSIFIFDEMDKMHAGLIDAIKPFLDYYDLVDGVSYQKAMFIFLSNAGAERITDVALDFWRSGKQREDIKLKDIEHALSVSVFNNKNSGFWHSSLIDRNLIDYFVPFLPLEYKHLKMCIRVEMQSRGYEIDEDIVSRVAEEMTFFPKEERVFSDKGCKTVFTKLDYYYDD
Follistatin (Homo sapiens), sequence (P19883 whole entry, looked up): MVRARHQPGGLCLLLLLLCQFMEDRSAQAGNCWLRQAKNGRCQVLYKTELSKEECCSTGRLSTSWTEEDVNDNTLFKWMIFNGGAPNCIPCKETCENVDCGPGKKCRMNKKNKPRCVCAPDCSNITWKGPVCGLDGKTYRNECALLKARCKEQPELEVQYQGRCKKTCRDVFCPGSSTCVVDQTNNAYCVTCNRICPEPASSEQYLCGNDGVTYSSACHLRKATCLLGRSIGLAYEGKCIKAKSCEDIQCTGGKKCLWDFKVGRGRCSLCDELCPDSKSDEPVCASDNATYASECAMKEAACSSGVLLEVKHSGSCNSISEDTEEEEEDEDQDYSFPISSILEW
Luciferin 4-monooxygenase (Photinus pyralis), sequence (P08659 whole entry, looked up): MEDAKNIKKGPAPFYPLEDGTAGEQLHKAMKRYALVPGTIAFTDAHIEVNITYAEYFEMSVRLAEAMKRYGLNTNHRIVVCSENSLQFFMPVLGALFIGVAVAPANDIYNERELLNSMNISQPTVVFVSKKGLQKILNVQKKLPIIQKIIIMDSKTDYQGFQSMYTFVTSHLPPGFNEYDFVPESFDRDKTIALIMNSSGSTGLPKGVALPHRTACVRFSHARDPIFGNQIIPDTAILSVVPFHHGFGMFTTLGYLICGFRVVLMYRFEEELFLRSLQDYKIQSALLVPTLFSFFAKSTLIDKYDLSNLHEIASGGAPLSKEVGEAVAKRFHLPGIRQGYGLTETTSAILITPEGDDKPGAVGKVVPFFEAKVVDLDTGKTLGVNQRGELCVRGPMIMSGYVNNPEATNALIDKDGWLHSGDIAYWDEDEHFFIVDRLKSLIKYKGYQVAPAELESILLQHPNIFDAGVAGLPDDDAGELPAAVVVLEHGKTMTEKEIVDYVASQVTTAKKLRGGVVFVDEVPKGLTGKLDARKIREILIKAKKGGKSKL
Streptavidin (Streptomyces avidinii), sequence (P22629 whole entry, looked up): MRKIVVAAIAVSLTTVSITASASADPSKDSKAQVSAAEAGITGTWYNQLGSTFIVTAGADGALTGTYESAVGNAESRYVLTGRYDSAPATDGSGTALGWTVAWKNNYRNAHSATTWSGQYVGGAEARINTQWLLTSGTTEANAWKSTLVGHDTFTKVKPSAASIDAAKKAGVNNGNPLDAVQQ

Regarding `COc1ccc(C(O)C2C=CC3C(=O)N(C)C(=O)C3N2Nc2ccc([N+](=O)[O-])cc2[N+](=O)[O-])cc1OCc1ccccc1` (stereo not given), the composite z-score in [1] is 1.05; in [2] it was 1.19; in test [3] it was 0.368; in test [4] it was 0.545; in test [5] it was 0.699; in test [6], -0.0627. The composite z-score with Lefty1 was determined as 0.0695; in test [8], 1.15; in [10], 0.477; in test [15], 0.171; in test [16], 0.566; with Torsin-1A (Homo sapiens) [17] it was 0.255. Also, the composite z-score with Torsin-1A (Homo sapiens) [18] was 0.387; in [19], -0.105. In addition, the z-score in test [7] is 0.552; in test [9], 0.0945 (inactive); in [11], 0.351 (inactive); in test [12] it was 0.967 (inactive); in test [13] it was 0.243 (inactive); in test [14], 0.706 (inactive).
Take `C=CCC(OC(C)=O)[C@@H]1[C@@H](N(Cc2cc3ccccc3o2)C(=O)c2ccc(-c3ccccc3)cc2)c2cc(OCCCO)ccc2N1C(=O)c1ccc2ccccc2n1` (stereo not given in full): the composite z-score in test [1] is -0.492; in [2], -1.42; in test [3] it was 0.202; in [4] it was -0.858; in test [5], 0.313; in test [6] it was -0.171. The composite z-score in the test on Lefty1 was -0.194; in test [8], -0.0535; in [10], -0.202; in test [15], 0.378; in [16] it was 0.0228; with Torsin-1A (Homo sapiens) [17], 0.179. Moreover, the figures for the composite z-score (in the test with Torsin-1A (Homo sapiens) [18]; in [19]) were 0.165 and 0.135, respectively. Moreover, the z-score was 1.71 in test [7]; -0.847 (inactive) in test [9]; 0.214 (inactive) in [11]; -0.115 (inactive) in test [12]; 2.46 (inactive) in [13]; -0.531 (inactive) in test [14].
With `COC(=O)[C@@]1(Cc2ccc(F)cc2)[C@H]2c3cc(C(=O)N4CCCC4)n(CCO)c3C[C@H]2CN1C(=O)c1ccccc1`, the composite z-score is 0.896 in test [1]; 1.05 in [2]; 1.51 in [3]; -2.15 in test [4]; -0.212 in test [5]; -0.862 in [6]. Besides, the composite z-score in the test with Lefty1 was -0.0322; in test [8] it was 0.0962; in [10] it was 0.181; in [15] it was 0.0865; in [16], -0.0719; in the test with Torsin-1A (Homo sapiens) [17], -0.113. The composite z-score in the test with Torsin-1A (Homo sapiens) [18] was 0.0413; in [19] it was -1.69. Moreover, the z-score was 1.44 in [7]; 1.74 (inactive) in test [9]; -0.225 (inactive) in test [11]; 0.452 (inactive) in test [12]; 0.201 (inactive) in test [13]; -0.773 (inactive) in test [14].
For `Cc1ccc(S(=O)(=O)N2[C@@H](c3ccccc3)C(C(=O)O)=CC[C@H]2c2ccc(C#N)cc2)cc1`, the composite z-score in test [1] is 1.58; in test [2], 1.31; in test [3] it was 0.447; in [4] it was 0.992; in test [5] it was 0.0793; in [6] it was -0.413. The composite z-score is -0.388 in the test on Lefty1; 1.05 in test [8]; 0.111 in test [10]; 0.0546 in [15]; -0.148 in [16]; 0.834 with Torsin-1A (Homo sapiens) [17]. Moreover, the composite z-score with Torsin-1A (Homo sapiens) [18] was 2.1; in test [19], -0.133. Besides, the z-score is -1.38 in test [7]; 0.654 (inactive) in test [9]; -0.478 (inactive) in test [11]; -0.236 (inactive) in test [12]; -0.275 (inactive) in [13]; -0.551 (inactive) in [14].
As to `COCCn1c(C(=O)N2CCCC2)cc2c1C[C@H]1CN(C(=O)c3ccccc3)[C@@](Cc3ccccc3)(C(=O)OC)[C@@H]21`, the composite z-score in test [1] was 1.09; in test [2], 0.822; in test [3] it was 1.54; in test [4], 0.948; in test [5], 0.298; in [6], 0.121. Moreover, the composite z-score in the test with Lefty1 is 0.334; in test [8], 1.11; in test [10], 0.576; in test [15] it was 0.393; in test [16], 0.679; in the test with Torsin-1A (Homo sapiens) [17], 0.22. The composite z-score with Torsin-1A (Homo sapiens) [18] was 1.18; in test [19] it was -0.193. Also, the z-score in [7] was 0.109; in [9] it was 2.58 (inactive); in [11] it was -1.01 (inactive); in test [12], -0.784 (inactive); in test [13], -0.182 (inactive); in test [14], -0.034 (inactive).
